PolyA inhibitor: polyadenylation inhibitors in yeast reporter cells, primary screen, luminescence, S. cerevisiae; S. cerevisiae SKY197-pL101 polyadenylation reporter, beta-gal luminescence; efflux-impaired pdr1/pdr3 knockout yeast; score 100 = 6 SD above DMSO; activity score, % at 12 µM; hit rate 0.02% among 300,000; AID 1875, 2009;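 active = lowest replicate activity score at least 50, where 100 means six control SD above control mean; inconclusive = lowest score under 50 but half or more replicates reach 50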;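 note: yeast exposed to compound for 9 h at 30 °C; higher score means more reporter readthrough which indicates perturbed polyadenylation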
Platelet DG rel: inhibitors of platelet dense granule secretion, primary screen, cell-based, MLPCN, human platelets; hit rate 0.22% among 300,000; AID 1663, 2009; inhibition, %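 (compounds screened at 7.5 µM in platelet-rich plasma)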; human platelet-rich plasma, SFLLRN dense granule ATP release, luminescence;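 active = mean replicate score, as percent of positive control, at or above 50; inconclusive = mean below 50 but at least one replicate at or above 50; inactive = mean and every replicate below 50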
Calb FLC: C. albicans growth inhibition with fluconazole, primary screen, CaCi-2 strain, Alamar Blue fluorescence; C. albicans CaCi-2 (fluconazole-resistant clinical isolate) + fluconazole, 48 h; growth inhibition, % (no concentration beside the values); hit rate 0.57% among 300,000;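 active = growth inhibition above about 58% in most replicates, limit read from the data, passing the limit was not always enough; inconclusive = exactly half the replicates above a set limit; inactive = most replicates below a set limit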;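 note: all wells also contain fluconazole at 8 µg/ml as a sub-toxic cotreatment; 0% = median of DMSO wells and 100% = median of geldanamycin control wells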
Yeast superoxide: reduction of superoxide in aged yeast, primary screen, HTS; S. cerevisiae aged cells, superoxide DHE fluorescence; active compounds read low; superoxide response (% of plate mean), % at 10 µM; hit rate 0.18% among 330,000; AID 2690, 2010;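 active = superoxide response under a set limit, about three screen SD below normal, cut at about 65% in these data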;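 note: yeast aged for seven days with compound at 30 °C before DHE staining; 100% = average MFI of all compound-treated wells on the plate with controls excluded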
SKKanGAS inh: S. pyogenes SKKanGAS growth inhibitors in kanamycin, primary screen, streptokinase expression inhibitor project, SKKanGAS strain, BacTiter-Glo luminescence | 6 h | inhibition, % at 7.5 µM | hit rate 1.3% among 300,000;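 active = mean replicate score, as percent of positive control median, at least 50; inconclusive = mean below 50 but one replicate at or above 50; inactive = mean and every replicate below 50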;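 note: strain carries kanamycin resistance gene driven by streptokinase promoter and grows in 40 µg/ml kanamycin; loss of luminescence reflects streptokinase promoter inhibition or plain growth inhibition; 0% = median of DMSO wells and 100% = positive control at its reference dose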
Superoxide pick: superoxide lowering in aged yeast cells, confirmation, cherry picked compounds; shares compounds with Yeast superoxide; S. cerevisiae aging, superoxide DHE fluorescence; active compounds read low; superoxide response (% of plate), % at 10 µM; hit rate 1% among 850;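 active = superoxide signal below 65% of the plate average of sample wells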;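 note: cells aged with compound for 7 days at 30 degrees C before staining; 100% equals mean DHE fluorescence of all compound wells on the plate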
DHE fluor count: DHE quenching or ROS scavenging interference in aged yeast, artefact control for yeast caloric restriction mimetic project, S. cerevisiae BY4741, flow cytometry. fluorescence response, % at 10 µM. DHE fluorescence; active compounds read low. shares compounds with Yeast superoxide. 850 tested, under 10 active;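 active = fluorescence response below 15%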;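 note: percent of the mean fluorescence averaged over all compound wells on the plate; lower means stronger quenching of DHE signal or ROS scavenging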
The depositor's hits bear a star; ? = inconclusive; . = no result given. The list is not random: actives were taken first. Their share in the collection is about 2%.

SMILES	PolyA inhibitor	Platelet DG rel	Calb FLC	Yeast superoxide	SKKanGAS inh	Superoxide pick	DHE fluor count
Cc1cc(SCC(=O)NC2(C#N)CCCCC2)nc2c(C)cccc12	1	10	.	64*	19	99	103
COc1ccc(CNS(=O)(=O)c2ccc3oc(C(=O)O)c(C)c3c2)cc1	-4	3	-6	63*	-2	100	121
Cc1ccc(NS(=O)(=O)c2ccc(C(=O)N3CCN(c4ncccn4)CC3)cc2)cc1	-9	-1	-4	106	-3	.	.
COCCCN(C(=S)Nc1cc(C)cc(C)c1)C(C)c1ccncc1 (stereo unspecified)	4	5	-7	103	-1	.	.
Nc1ccc(S(=O)(=O)Nc2ccc(S(N)(=O)=O)cc2)cc1	18	11	-8	97	-5	118	105
CCOC(=O)N1CCC(NC(=O)CN2C(=O)CSc3nc(C)cc(C)c32)CC1	14	26	6	100	-2	.	.
Cc1ccccc1Cn1c(O)c(N=NC(=S)Nc2ccccc2F)c2ccccc21	11	3	-12	100	?	.	.
Cc1cc(C(C)(C)C)cc(C)c1S(=O)(=O)N1CCN(C(=O)c2cc([N+](=O)[O-])c[nH]c2=O)CC1	-8	-10	3	103	21	.	.
COc1ccc(Oc2c(-c3ccc(O)cc3O)n[nH]c2C)cc1	1	1	5	103	-9	.	.
CCCCCCCN=CC1=C(O)CC(c2ccccc2)CC1=O (stereo unspecified)	6	-5	1	70	-2	.	.
O=C(COC(=O)c1cc(S(=O)(=O)N2CCOCC2)cs1)c1ccccc1	.	0	21	64*	.	108	112
O=c1[nH]c2ccccc2cc1CN(Cc1cccnc1)S(=O)(=O)c1ccc([N+](=O)[O-])cc1	-1	18	-4	93	0	.	.
COc1ccc(C2CC(O)(c3ccccc3)Oc3cc(OC)cc(OC)c32)cc1 (stereo unspecified)	-13	0	11	.	-3	.	.
O=C(c1cccnc1)N1CCN(c2ccc(Cl)cc2)CC1	10	6	-5	44*	-5	111	89
O=C(c1cccnc1)N1CCN(c2ccccc2Cl)CC1	-26	3	3	97	-1	117	91
Cc1cc(N2C(=O)C(O)=C(C(=O)c3cc4ccccc4o3)C2c2ccc(Cl)cc2)no1 (stereo unspecified)	9	1	2	114	-7	.	.
CCOC(=O)N1CCC(=NNC(=O)COc2cccc(C)c2)CC1	19	4	-15	104	-3	.	.
CCCCC(NC(=O)c1ccc(C#N)cc1)C(=O)NCCC (stereo unspecified)	.	.	.	85	.	.	.
COc1cccc(NC(=O)CCS(=O)(=O)c2ccc(Br)cc2)c1	-8	0	8	50*	-5	102	106
COc1ccc(N2CCN(C(=O)c3ccc(Cl)c(S(=O)(=O)N4CCCC4)c3)CC2)cc1	0	0	17	112	-4	.	.
NS(=O)(=O)c1cccc(NC(=O)CSc2nnnn2-c2ccccc2)c1	12	-4	-1	84	-6	.	.
COc1ccc(S(=O)(=O)N2CCCC2)cc1C(C)C	-17	-2	26	97	-15	104	89
COC(=O)c1cccc2nc3c(C(C)O)cccc3nc12 (stereo unspecified)	2	15	21	50*	-6	66	113
CC(C)(C)CC(C)(C)NCC(O)COc1ccc2c(c1)CCC2 (stereo unspecified)	11	5	0	100	1	.	.
CCOc1ccc(C(=O)N2CCN(c3ccccc3)CC2)cc1	-14	4	26	97	-6	96	95
CCOc1ccc2nc(SCC(=O)c3ccc(O)cc3O)sc2c1	-13	-9	4	50*	1	101	94
Cc1ccc(C(=O)NN2C(=O)CSC2=S)cc1	-6	10	-9	99	-3	.	.
